# Results filed as inconclusive are left out. A call without a number means that no potency is given here. The source made the active and inactive calls. Unless noted, the call rests on the fitted dose curve; in most records, active means well fitted curve in the direction sought with a large enough effect in the repeat runs; inconclusive means weak or mixed curves; inactive means no such curve, though single readings can be large; an effect the other way counts as inactive or inconclusive.
# Target: Calcium and integrin-binding protein 1 (Homo sapiens) (UniProt Q99828)
# Sequence (Q99828 whole entry, looked up): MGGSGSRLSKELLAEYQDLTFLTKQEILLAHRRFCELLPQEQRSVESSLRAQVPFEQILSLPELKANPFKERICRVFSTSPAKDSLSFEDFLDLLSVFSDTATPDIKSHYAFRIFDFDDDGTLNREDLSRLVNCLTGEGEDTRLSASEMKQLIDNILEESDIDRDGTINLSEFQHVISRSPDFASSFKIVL
# Experiment: Primary qHTS for Identification of Calcium Integrin Binding Protein 1 (CIB1) Competitor (AID 1508620; active means well fitted curve in the direction sought with a large enough effect; an effect the other way counts as inactive or inconclusive;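 further: GST tagged CIB1 binding a fluorescein labelled alphaIIb integrin peptide tracer; top concentration of the series differs between compounds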)
# Details: CIB1-GST / FITC-alphaIIb peptide fluorescence polarization; series mostly up to 114 µM
# Procedure, shortened: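 CIB1-GST (1 uM final) and compound incubated 15 min at room temperature before adding FITC-alphaIIb peptide tracer (100 nM final). Competition for binding read by fluorescence polarization (ex 480, em 540) after another 15 min at room temperature.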
row,Compound,outcome
1,CC1=CC(=O)[C@@]2(C(C)C)C[C@@H]12,inactive
2,COc1ccc2c(c1)CN(C(=O)CCN1CCC(Cc3ccccc3)CC1)CCS2,inactive
3,COc1ccc(-c2nc(-c3cc(C(F)(F)F)cc(C(F)(F)F)c3)n(Cc3ccc(C(N)=O)cc3)c2-c2ccc(OC)cc2)cc1,inactive
4,CNc1cc(OC)c(C(=O)N[C@@H]2CCN(Cc3ccccc3)[C@@H]2C)cc1Cl,inactive
5,CC(=O)Nc1ccc(C(=O)Nc2ccccc2N)cc1,inactive
6,C=C(C(=O)O)C1CC2=C(C)C(=O)CC2C(C)CC1O (stereo not given),inactive
7,Cc1cc(CN)cc(C)c1NC(=O)c1ccc(-c2cc(Cl)ccc2Cl)o1,inactive
8,C=C1C(=O)O[C@@H]2C[C@@]3(C)CCC[C@H](C)C3=C[C@H]12,inactive
9,Cc1cc(C)c(NC(=O)N(Cc2ccc3c(c2)Cc2ccccc2-3)C2CCCCCC2)c(C)c1,inactive
10,CN(Cc1ccc(C(=O)O)cc1)c1ccc(OCc2c(-c3c(Cl)cccc3Cl)noc2C2CC2)nc1C(F)(F)F,inactive
11,CC1CCN(c2cc(NC(=O)c3ccccc3)ncn2)CC1,inactive
12,CCOc1ccc(-c2nc(-c3cccc4c3CCC4NCCO)no2)cc1OCC (stereo not given),inactive
13,CCC(=O)c1cc(-c2ccc(Cl)cc2)n(-c2ccc(S(N)(=O)=O)cc2)c1C,inactive
14,COc1cccc(NC[C@@H](O)Cn2c3ccc(Br)cc3c3cc(Br)ccc32)c1,inactive
15,O=C(/C=C/n1cnc(-c2cc(C(F)(F)F)cc(C(F)(F)F)c2)n1)NNc1cnccn1,inactive
16,COc1cc(-c2cc(-c3cccc(O)c3)cnc2N)cc(OC)c1OC,inactive
17,COc1c(N2CC3CCCNC3C2)c(F)cc2c(=O)c(C(=O)O)cn(C3CC3)c12 (stereo not given),inactive
18,COc1ccc(Cl)cc1[C@@]1(F)C(=O)Nc2cc(C(F)(F)F)ccc21,inactive
19,C[C@H](NC(=O)C(C)(C)Oc1ccc(C(F)(F)F)cn1)[C@@H](Cc1ccc(Cl)cc1)c1cccc(C#N)c1,inactive

# Target: Cytochrome P450 2D6 (Homo sapiens) (UniProt P10635)
# Sequence (P10635 whole entry, looked up): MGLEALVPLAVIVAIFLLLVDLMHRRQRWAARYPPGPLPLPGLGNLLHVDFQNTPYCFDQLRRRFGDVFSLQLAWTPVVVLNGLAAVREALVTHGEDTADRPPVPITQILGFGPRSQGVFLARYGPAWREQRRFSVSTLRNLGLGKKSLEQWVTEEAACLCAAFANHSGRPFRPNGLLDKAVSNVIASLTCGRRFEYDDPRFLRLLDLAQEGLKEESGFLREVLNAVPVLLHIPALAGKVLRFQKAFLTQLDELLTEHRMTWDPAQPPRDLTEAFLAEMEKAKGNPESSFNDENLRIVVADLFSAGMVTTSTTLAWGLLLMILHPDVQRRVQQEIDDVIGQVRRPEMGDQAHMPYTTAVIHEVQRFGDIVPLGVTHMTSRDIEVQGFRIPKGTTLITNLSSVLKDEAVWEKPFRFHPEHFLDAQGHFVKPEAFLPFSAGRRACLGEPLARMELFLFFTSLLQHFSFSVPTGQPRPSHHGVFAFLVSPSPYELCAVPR
# Experiment: Cytochrome P450 family 2 subfamily D member 6 (CYP2D6) small molecule antagonists: luciferase biochemical (cell-free) qHTS assay (AID 1645840); further: nearly all actives have a fitted effect of over 55% in size; further: potency means the concentration at half of the fitted maximal effect
# Details: P450-Glo CYP2D6 enzyme, luciferin luminescence, 1 h; series mostly up to 57.4 µM
# Procedure, shortened: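 P450-Glo luminescent screen: recombinant CYP2D6 enzyme–proluciferin substrate mix preincubated with compound 10 min at room temperature, then NADPH regeneration added for 1 h at room temperature. Detection reagent added for 20 min; luciferin light read as relative luminescence units.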
row,Compound,Potency
1,CC(=O)N1CCN([C@H]2CCN(C(=O)N(C)[C@H](C)c3cc(C(F)(F)F)cc(C(F)(F)F)c3)[C@@H](c3ccc(F)cc3C)C2)CC1,26.8 µM (active)
2,Fc1ccccc1CNCc1ccc(-c2ccnc3[nH]ccc23)cc1,0.477 µM (active)
3,CCCCc1nc(C)c(CC(=S)N(C)C)c(=O)n1Cc1ccc(-c2ccccc2-c2nn[nH]n2)cc1,inactive
4,Clc1ccccc1CNCC1CCC(CNCc2ccccc2Cl)CC1 (stereo not given),0.151 µM (active)
5,CNc1nc(-c2ccc3c(N)n[nH]c3c2)cc(N2CC(C(=O)NC3CCCCC3)CCC2C)n1 (stereo not given),23.9 µM (active)
6,C[C@@H](CN1CCC(n2c(=O)[nH]c3cc(Cl)ccc32)CC1)NC(=O)c1ccc2ccccc2c1,10.7 µM (active)
7,CN(C)CC(=O)Nc1ccc2[nH]c(=O)c3ccccc3c2c1,inactive
8,COc1ccc2c(c1)CN(C(=O)CCN1CCC(Cc3ccccc3)CC1)CCS2,0.536 µM (active)
9,CNc1cc(OC)c(C(=O)N[C@@H]2CCN(Cc3ccccc3)[C@@H]2C)cc1Cl,0.107 µM (active)
10,CC(C)c1ccc(NC(=O)C(c2ccccc2)N(C)C(=O)Cc2c[nH]c3ccccc23)cc1 (stereo not given),10.7 µM (active)
11,Cc1cc(C)c(NC(=O)N(Cc2ccc3c(c2)Cc2ccccc2-3)C2CCCCCC2)c(C)c1,inactive
12,CC1CCN(c2cc(NC(=O)c3ccccc3)ncn2)CC1,inactive
13,CCOc1ccc(-c2nc(-c3cccc4c3CCC4NCCO)no2)cc1OCC (stereo not given),inactive
14,COc1cc2nc(-c3cc(F)ccc3O)nc(N[C@@H]3CNC[C@H]3C(C)(C)O)c2cc1OC,19 µM (active)
15,COc1cccc(NC[C@@H](O)Cn2c3ccc(Br)cc3c3cc(Br)ccc32)c1,8.49 µM (active)
16,COc1ccc(Cl)cc1[C@@]1(F)C(=O)Nc2cc(C(F)(F)F)ccc21,23.9 µM (active)
17,C[C@H](NC(=O)C(C)(C)Oc1ccc(C(F)(F)F)cn1)[C@@H](Cc1ccc(Cl)cc1)c1cccc(C#N)c1,1.9 µM (active)

# Target: Cytochrome P450 2C9 (Homo sapiens) (UniProt P11712)
# Sequence (P11712 whole entry, looked up): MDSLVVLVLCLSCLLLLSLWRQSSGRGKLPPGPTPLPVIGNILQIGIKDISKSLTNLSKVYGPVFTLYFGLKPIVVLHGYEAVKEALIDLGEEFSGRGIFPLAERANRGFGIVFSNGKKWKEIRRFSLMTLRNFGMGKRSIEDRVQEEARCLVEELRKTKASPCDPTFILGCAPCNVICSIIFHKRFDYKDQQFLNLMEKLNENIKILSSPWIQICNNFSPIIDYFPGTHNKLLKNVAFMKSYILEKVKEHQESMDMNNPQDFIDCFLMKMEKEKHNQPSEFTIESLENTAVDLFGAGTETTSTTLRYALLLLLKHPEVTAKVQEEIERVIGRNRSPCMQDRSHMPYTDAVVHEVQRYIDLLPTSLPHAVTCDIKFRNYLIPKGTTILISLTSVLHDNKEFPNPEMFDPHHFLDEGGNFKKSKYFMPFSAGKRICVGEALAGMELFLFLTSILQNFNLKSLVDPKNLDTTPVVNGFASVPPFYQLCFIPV
# Experiment: Cytochrome P450 family 2 subfamily C member 9 (CYP2C9) small molecule antagonists: luciferase biochemical (cell-free) qHTS assay (AID 1645842); further: nearly all actives have a fitted effect of over 55% in size; further: potency means the concentration at half of the fitted maximal effect
# Details: P450-Glo CYP2C9 enzyme assay, luciferin luminescence; series mostly up to 57.4 µM
# Procedure, shortened: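 Luminescence, after 20 min with luciferin detection reagent, reflected CYP2C9 turnover during a 1 h NADPH-driven reaction at 37C. Enzyme-substrate mix contained 0.4% bovine serum albumin and was preincubated with compound 10 min at room temperature.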
row,Compound,Potency
1,COc1ccccc1-c1c[nH]c2ncc(-c3cncc(C(=O)N(C)C)c3)cc12,3.38 µM (active)
2,Fc1ccccc1CNCc1ccc(-c2ccnc3[nH]ccc23)cc1,inactive
3,CNc1nc(-c2ccc3c(N)n[nH]c3c2)cc(N2CC(C(=O)NC3CCCCC3)CCC2C)n1 (stereo not given),2.13 µM (active)
4,C[C@@H](CN1CCC(n2c(=O)[nH]c3cc(Cl)ccc32)CC1)NC(=O)c1ccc2ccccc2c1,0.239 µM (active)
5,CN(C)CC(=O)Nc1ccc2[nH]c(=O)c3ccccc3c2c1,13.5 µM (active)
6,COc1ccc(-c2nc(-c3cc(C(F)(F)F)cc(C(F)(F)F)c3)n(Cc3ccc(C(N)=O)cc3)c2-c2ccc(OC)cc2)cc1,5.35 µM (active)
7,CC(C)c1ccc(NC(=O)C(c2ccccc2)N(C)C(=O)Cc2c[nH]c3ccccc23)cc1 (stereo not given),2.39 µM (active)
8,Cc1cc(C)c(NC(=O)N(Cc2ccc3c(c2)Cc2ccccc2-3)C2CCCCCC2)c(C)c1,6.01 µM (active)
9,COc1ccc(Cl)cc1[C@@]1(F)C(=O)Nc2cc(C(F)(F)F)ccc21,6.01 µM (active)

# — PubChem BioAssay (NCATS)
